# Laboratory results from the supplement of paper PMC3334620.
# Over roughly 33,000 sequences, “E-score (-0.5 to 0.5)” has its median near -0.032; the highest 2% begin near 0.36. What follows is part of a selection rich in the highest values, with near analogues and random picks from the rest.
# Molecular target: T1, Sko1 (UniProt Q02100)
# T1 sequence: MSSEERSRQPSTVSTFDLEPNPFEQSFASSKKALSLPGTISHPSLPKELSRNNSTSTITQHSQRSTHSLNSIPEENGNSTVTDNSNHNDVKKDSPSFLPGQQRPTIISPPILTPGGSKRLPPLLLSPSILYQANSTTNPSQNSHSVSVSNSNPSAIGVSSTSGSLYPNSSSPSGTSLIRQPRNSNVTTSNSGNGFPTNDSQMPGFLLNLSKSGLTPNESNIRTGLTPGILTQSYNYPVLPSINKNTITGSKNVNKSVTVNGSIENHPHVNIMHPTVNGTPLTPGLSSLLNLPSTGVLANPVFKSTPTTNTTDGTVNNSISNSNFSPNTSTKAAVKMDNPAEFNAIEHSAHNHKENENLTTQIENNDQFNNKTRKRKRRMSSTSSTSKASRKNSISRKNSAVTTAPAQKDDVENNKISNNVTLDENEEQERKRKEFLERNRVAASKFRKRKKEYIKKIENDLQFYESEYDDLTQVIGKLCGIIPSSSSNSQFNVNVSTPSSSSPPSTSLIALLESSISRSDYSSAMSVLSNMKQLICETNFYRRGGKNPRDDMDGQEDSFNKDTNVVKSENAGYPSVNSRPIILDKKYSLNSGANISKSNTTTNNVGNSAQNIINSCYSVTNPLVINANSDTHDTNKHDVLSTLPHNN
# Assay: PBM E-score (8-mer binding enrichment) (E-score (-0.5 to 0.5)); higher = stronger / more preferred TF binding
# Settings: protein concentration: 200 nM; construct: GST-full length
# Experimental: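 Universal 'all 10-mer' protein binding microarrays (Agilent AMADID 015681) probed with GST-tagged S. cerevisiae TFs (full-length or DBD) made by in vitro transcription/translation (PURExpress), about 100-200 nM. Bound TF was detected with fluorescent anti-GST. Each ungapped 8-mer (which stands for itself and its reverse complement) is scored by the PBM enrichment score (E-score), a modified Wilcoxon-Mann-Whitney statistic from -0.5 to +0.5, computed with the Universal PBM Analysis Suite. Scale: above 0.35 generally sequence-specific binding.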
row,Sequence,PBM E-score
1,AGTTAGCG,0.113
2,TAGGCTCA,-0.19
3,CACGTATC,0.393
4,ACGTAATG,0.492
5,AGAGGGCT,-0.406
6,GACACGTC,0.382
7,AGAACGTC,0.314
8,CCGTACAG,-0.22
9,ATAAGACG,0.115
10,GTCATTAA,0.393
11,AAGTTTGC,0.0635
12,AGGTAAAT,0.131
13,GTAATTAA,0.237
14,CCTAGGCA,-0.257
15,GGGCCAGA,-0.278
16,CGGTCATC,-0.0713
17,CGTAAACA,0.374
18,GAACCTCA,-0.069
19,GGACACTA,-0.125
20,CGTCAGAC,0.394
21,AACGCGTA,0.287
22,ATCGTCAA,0.287
23,CGTGATGA,0.36
24,AGGTGCTA,-0.0841
25,CCTTTACG,0.278

row,Sequence,PBM E-score
1,ATGAATTC,0.0634
2,CCGTCTTA,0.00816
3,AAGTAAGC,0.0436
4,TTACGGAA,0.246
5,CCACGTAC,0.374
6,AGACGTGA,0.312
7,ACTCTCTC,-0.281
8,AAGAGCAT,0.0596
9,CGTCGTCA,0.362
10,GCGTACTA,0.232
11,ATACATCG,0.196
12,ATACCTGC,-0.102
13,CCTGTGCC,-0.224
14,AACACCAA,0.109
15,CTCATTAA,0.0254
16,ATACGCGA,0.281
17,AACTGACT,-0.0679
18,GCGGAATA,0.0622
19,CGTCATAA,0.487
20,TGACGAAA,0.463
21,AAGGGAAG,0.0269
22,CTACGTAA,0.489
23,ACGTTTTC,0.396
24,ATGTACAT,0.32
25,ATGTCAGC,0.129

row,Sequence,PBM E-score
1,ACGACTTG,-0.058
2,CCGTACGC,0.0653
3,ATCTTGGC,-0.119
4,CAGTCATA,0.0103
5,ACGTGACG,0.462
6,AAGACGTG,0.291
7,CGTGTGGC,0.152
8,ACTACGGC,-0.0407
9,GCAATGAA,0.128
10,ACCGGGTG,-0.224
11,CCGTGATC,-0.255
12,ACATACGG,0.0483
13,ACATCCGG,-0.227
14,CTAATTAC,0.323
15,GCATGCCA,-0.187
16,ATCATAAA,0.175
17,ACGTTAGA,0.265
18,GTTACGCA,0.417
19,ACGTCACT,0.489
20,GCGTCAAA,0.274
21,GGGTTGCA,-0.00077
22,CACTATCC,-0.124
23,AAACCTAG,-0.0586
24,CGTTACGA,0.349
25,AGTACGAG,0.00509

row,Sequence,PBM E-score
1,AATTACCC,0.0055
2,GGTAAAAA,0.0275
3,GAGATCCC,-0.171
4,AGAGCTGG,-0.228
5,GAGTATAC,0.192
6,ACCTGGCT,-0.232
7,AACCACGC,0.111
8,GAGACCGC,-0.32
9,GACGTGGA,0.23
10,CCTCGTCA,0.381
11,CATCATAC,0.377
12,ACGTCAAC,0.469
13,ATTCGCTG,0.0204
14,CGCGACGA,0.125
15,AGTCACCC,-0.145
16,ATAGCGAG,-0.0959
17,ACGATTCG,0.059
18,ACACCTAC,-0.0103
19,CACCACCG,-0.248
20,GCAGATGA,-0.0175
21,CCGTGATA,-0.0242
22,ACCGTGCG,0.0174
23,GGTAGCCA,-0.238
24,CTCCAGGA,-0.0718
25,ACGTCAAG,0.444

row,Sequence,PBM E-score
1,CGGGATAA,0.0877
2,AATATGAC,0.367
3,CGACATCA,0.355
4,ACGGAGCA,-0.116
5,CGTACGTC,0.45
6,CACGTATA,0.431
7,CATGACGA,0.463
8,GTTACGAA,0.378
9,TGAGTACA,-0.0184
10,AAATCATA,0.204
11,CCGTATTA,0.152
12,ATCCGTAC,0.151
13,ACGTCAGT,0.469
14,GCGCGTAA,0.336
15,TAGGATGA,0.136
16,ACCCTGAA,-0.0751
17,ACACGCAT,0.219
18,CCGAGATA,0.00305
19,AAATGGTG,0.0316
20,CAAACGTC,0.329
21,GATCCTCC,-0.264
22,ATCGTCAG,0.263
23,GTCCGTAA,0.00251
24,CGCTGTGC,-0.202
25,GTGTAAGA,0.0148

row,Sequence,PBM E-score
1,CCGTGTGC,-0.179
2,CACGTCGC,0.235
3,CAATGACA,0.229
4,ACCCACGT,0.374
5,ACGTTCGG,0.0529
6,ATGACGAG,0.462
7,ATCACGTG,0.411
8,ACACGCAC,0.158
9,GTTCGCGA,0.133
10,GTTCTTTA,0.175
11,CTGCGTAC,0.149
12,CGTCATGA,0.471
13,CCGACGGA,-0.237
14,GATGACCA,0.0721
15,TCACGACA,0.212
16,ACGTCGAA,0.292
17,ACACACGA,0.213
18,CACACAAA,0.114
19,AAGTTTTA,0.142
20,ATGACGAA,0.488
21,AACTGACG,0.363
22,AATGTCGA,0.217
23,GGCGGACC,-0.321
24,CGGCCTAG,-0.324
25,ACGACGAC,0.00819

row,Sequence,PBM E-score
1,ACCGTTCC,-0.0907
2,GACGTAGC,0.436
3,GCGGACGC,-0.0227
4,AACTGAAG,0.0972
5,ATAGGTCG,-0.195
6,GCCGCTCC,-0.396
7,CGAATGAC,0.351
8,AGGACGTG,0.153
9,CGACCTTC,-0.189
10,CCGTACGG,-0.262
11,CACTTACA,0.164
12,ACTACGAG,0.162
13,AAATACGC,0.315
14,CGTTATTA,0.303
15,ATAATGAG,0.114
16,ACCAACTG,-0.0438
17,ACGCGGAA,0.0704
18,ACCGACGT,0.376
19,GGCCATCA,-0.165
20,CCACGCAG,0.057
21,ACGTAAAC,0.459
22,ACATCAGT,0.179
23,AACTACGT,0.455
